Mot1-301 SUMO: inhibitors of SUMOylation pathway: yeast Mot1-301 growth rescue. AID 2716. S. cerevisiae Mot1-301 growth rescue, ATP luminescence, 38.5C; percent above DMSO median, 100 means doubled. 1% of 320,000 active. growth rescue, % at 18.8 µM;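 active means every valid replicate shows activation above 250% relative to neutral control wells; inactive means the rest, any valid replicate at or below 250%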;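 further: OY570 slx delta 5 strain wells were the positive control but not used for scaling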
NTR1 ag: NTR1 (human) agonism; P30989; NTR1-U2OS beta-arrestin-GFP spot imaging, agonist mode; activation, % at 20 µM; 0.17% of 330,000 active; AID 493036;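 active means activation at or above 40% of the spot to cytoplasm intensity ratio, with at least 20 cells analyzed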;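 further: 0% = DMSO without peptide and 100% = 100 nM NTR1 peptide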
AHR act: activates the human aryl hydrocarbon receptor; AHR-responsive luciferase reporter cells, luminescence; P35869; 2.5% of 320,000 active; activation, % at 5 µM; in the data active means activation above about 47%;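 further: 0% = vehicle wells and 100% = reference agonist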
AI-2 QS modul: modulates the Vibrio harveyi AI-2 quorum sensing system; Vibrio harveyi JMH597 AI-2 luminescence/OD600 ratio, 9 h; active compounds read low; strain lacks LuxN and CqsS sensors; 0 = neutral-control median; activity change, % at 7.5 µM; 0.4% of 300,000 active; in the data active means activity change below about -75%, passing the limit was not always enough;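 further: luminescence divided by OD600 gain over 9 h not by final OD600 alone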
H9c2 protect: myocardial damage modulation in H9c2 cells. H9c2 cardiomyocytes, H2O2 injury protection, ATPLite, 2 h. protection from H2O2 cell death, % at 20 µM. 0.63% of 360,000 active. AID 588492;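 active means compounds giving at least 50% protection of heart cells from peroxide-induced death in the single-dose screen, raw or plate-pattern-corrected value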;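 further: 0% = DMSO wells with peroxide and 100% = DMSO wells without peroxide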
NR3A LBD binder: modulators (binders) of human NR3A ligand-binding domain; 2.5% of 340,000 active; Tm shift relative to glycine control, % at 25 µM; NR3A LBD differential scanning fluorimetry, Tm shift; 0% = protein alone, 100% = glycine-bound protein;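 active means melting temperature shift of at least 10% of the positive control shift, at one fixed dose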
AHR act cf: human AHR activation, confirmation. shares compounds with AHR act. human cells, AHR-responsive luciferase reporter, luminescence. activation, % at 9 µM. 87% of 2,300 active; in the data active means activation above about 49%;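 further: HepG2 hepatoma cells carrying a DRE-driven firefly luciferase reporter; 0% = vehicle wells and 100% = reference agonist wells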
PXR act counter: PXR activation, counter-screen for AHR activators; 88% of 2,300 active; cell-based PXR reporter, luciferase luminescence; AID 434939; shares compounds with AHR act; activation, % at 11.6 µM; in the data active means activation above about 11%;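 further: human hepatoma DPX-2 cells expressing full-length human PXR; 0% = DMSO and 100% = reference agonist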
Target sequence (O75469 whole entry, looked up): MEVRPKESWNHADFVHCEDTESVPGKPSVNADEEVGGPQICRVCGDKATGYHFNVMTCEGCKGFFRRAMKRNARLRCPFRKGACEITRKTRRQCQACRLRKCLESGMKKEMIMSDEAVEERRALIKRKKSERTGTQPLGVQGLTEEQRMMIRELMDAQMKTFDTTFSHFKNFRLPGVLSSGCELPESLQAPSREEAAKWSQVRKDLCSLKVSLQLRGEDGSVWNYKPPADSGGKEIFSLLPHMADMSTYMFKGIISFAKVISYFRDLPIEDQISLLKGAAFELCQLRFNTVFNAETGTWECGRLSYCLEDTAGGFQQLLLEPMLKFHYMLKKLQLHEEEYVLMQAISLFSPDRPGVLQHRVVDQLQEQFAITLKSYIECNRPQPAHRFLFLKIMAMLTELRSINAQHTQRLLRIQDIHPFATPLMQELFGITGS
An asterisk follows results filed as active. An excerpt weighted towards active compounds, which were near 6.2% of everything screened.

What do the screens show for `N#C/C(=C(\O)c1cc(Cl)sc1Cl)c1nc2ccccc2[nH]1`?
Mot1-301 SUMO: -38.3; NTR1 ag: 6.3; AHR act: 89.0*; AI-2 QS modul: 15.2; H9c2 protect: -15.4; NR3A LBD binder: -2.2; AHR act cf: 160.7*; PXR act counter: 12.9*

How did N/C(=N\OC(=O)c1ccc(Cl)cc1Cl)c1cccnc1 do in these assays?
NTR1 ag: 0.7; AHR act: 26.7; AI-2 QS modul: 16.8; H9c2 protect: -29.3; NR3A LBD binder: -1.2

What do the screens show for `CCCc1nc2oc3ccccc3c(=O)c2c(=O)n1-c1ccc(C)cc1`?
Mot1-301 SUMO: 1.4; NTR1 ag: 1.5; AHR act: 80.7*; H9c2 protect: 0.7; NR3A LBD binder: -2.2; AHR act cf: 76.0*; PXR act counter: 67.8*

Results for N/C(=N\OC(=O)c1cccc2ccccc12)c1cccnc1 ?
Mot1-301 SUMO: -2.6; NTR1 ag: 1.5; AHR act: 84.6*; AI-2 QS modul: 16.7; H9c2 protect: -8.8; NR3A LBD binder: -10.8; AHR act cf: 55.3*; PXR act counter: 14.9*

How did CCCCCCCN1C(Nc2ccccc2)=NC[C@@H]1C do in these assays?
Mot1-301 SUMO: -27.1; NTR1 ag: 0.6; AHR act: -0.7; H9c2 protect: -2.0; NR3A LBD binder: 0.2

Results for Cc1cccc(CN2C(=O)/C(=C\c3ccc(C(=O)NCCN4CCOCC4)cc3)Sc3ccccc32)c1 ?
Mot1-301 SUMO: -10.9; NTR1 ag: 18.1; AHR act: 1.1; AI-2 QS modul: 4.6; H9c2 protect: 45.1; NR3A LBD binder: -4.4

What do the screens show for `Cc1ccc(CCNS(=O)(=O)c2cc(Br)cnc2N)cc1`?
Mot1-301 SUMO: -8.1; NTR1 ag: 2.2; AHR act: -0.6; AI-2 QS modul: 19.0; H9c2 protect: -5.2; NR3A LBD binder: -10.2

How did CC1(c2ccccc2)NC(=O)N(NC(=O)COC(=O)c2cc(Br)ccc2O)C1=O (stereo not given) do in these assays?
Mot1-301 SUMO: 15.4; NTR1 ag: 0.0; AHR act: -1.6; AI-2 QS modul: inconclusive; H9c2 protect: -3.8; NR3A LBD binder: -4.6

Results for O=C(CSCC(=O)Nc1nc(-c2ccc3c(c2)OCO3)cs1)Nc1nccs1 ?
Mot1-301 SUMO: -4.5; NTR1 ag: 9.6; AHR act: 100.1*; AI-2 QS modul: -30.9; H9c2 protect: -7.2; NR3A LBD binder: -29.4; AHR act cf: 62.7*; PXR act counter: 27.1*

What do the screens show for `Cc1ccc(C)c2sc(NC(=O)C3CC3)nc12`?
Mot1-301 SUMO: -10.5; NTR1 ag: 0.3; AHR act: 91.8*; AI-2 QS modul: 13.5; H9c2 protect: -9.9; NR3A LBD binder: 9.0; AHR act cf: 121.2*

What do the screens show for `O=C1NC(=Nc2ccccc2)S/C1=C/c1cccs1`?
Mot1-301 SUMO: 1.0; NTR1 ag: 1.8; AHR act: 116.0*; AI-2 QS modul: 17.1; H9c2 protect: -12.5; NR3A LBD binder: -4.2; AHR act cf: 119.9*; PXR act counter: 32.1*

What do the screens show for `COc1ccc(-c2[nH]ncc2/C=N\NS(=O)(=O)c2ccccc2)cc1OC`?
Mot1-301 SUMO: -2.9; NTR1 ag: 0.5; AHR act: 91.8*; AI-2 QS modul: 16.7; H9c2 protect: 2.0; NR3A LBD binder: -1.4; AHR act cf: 33.0; PXR act counter: 23.9*

How did CC(=O)CC(=O)NC1C2CC3CC(C2)CC1C3 (stereo not given) do in these assays?
Mot1-301 SUMO: -8.1; NTR1 ag: -2.5; AHR act: -2.2; AI-2 QS modul: 10.5; H9c2 protect: 8.1; NR3A LBD binder: 1.8

How did O=C(NCCc1ccccn1)c1c(-c2ccsc2)sc2ccccc12 do in these assays?
NTR1 ag: 4.3; AHR act: 128.0*; H9c2 protect: -6.9; NR3A LBD binder: -0.7; AHR act cf: 92.2*; PXR act counter: 160.9*

How did CC(C)c1ccc(NC(=O)CCN2C(=O)[C@@H]3Cc4ccccc4CN3C2=O)cc1 do in these assays?
Mot1-301 SUMO: 160.5; NTR1 ag: 0.2; AHR act: 89.5*; AI-2 QS modul: 16.9; H9c2 protect: -3.9; NR3A LBD binder: -1.1; AHR act cf: 0.6; PXR act counter: 96.6*

Screens deposited in PubChem by several laboratories.
